Assay results reported in article PMC4336329 (PLoS ONE, 2015).
The whole screen tested about 310,000 compounds, of which about 14,000 (4.5%) showed an effect of 50% or more. Effects have a minus sign here. For the sample, strong results were picked, then their nearest neighbours and some compounds at random.

target: human ether-à-go-go-related gene (hERG) potassium channel (human, UniProt Q12809); assay: primary screen, population patch clamp on CHO cells stably expressing hERG; higher = less effect of the substance
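Also: peak tail current of the secondary pulse compared with the same well before compound.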

Sequence of human ether-à-go-go-related gene (hERG) potassium channel (Q12809 whole entry, looked up): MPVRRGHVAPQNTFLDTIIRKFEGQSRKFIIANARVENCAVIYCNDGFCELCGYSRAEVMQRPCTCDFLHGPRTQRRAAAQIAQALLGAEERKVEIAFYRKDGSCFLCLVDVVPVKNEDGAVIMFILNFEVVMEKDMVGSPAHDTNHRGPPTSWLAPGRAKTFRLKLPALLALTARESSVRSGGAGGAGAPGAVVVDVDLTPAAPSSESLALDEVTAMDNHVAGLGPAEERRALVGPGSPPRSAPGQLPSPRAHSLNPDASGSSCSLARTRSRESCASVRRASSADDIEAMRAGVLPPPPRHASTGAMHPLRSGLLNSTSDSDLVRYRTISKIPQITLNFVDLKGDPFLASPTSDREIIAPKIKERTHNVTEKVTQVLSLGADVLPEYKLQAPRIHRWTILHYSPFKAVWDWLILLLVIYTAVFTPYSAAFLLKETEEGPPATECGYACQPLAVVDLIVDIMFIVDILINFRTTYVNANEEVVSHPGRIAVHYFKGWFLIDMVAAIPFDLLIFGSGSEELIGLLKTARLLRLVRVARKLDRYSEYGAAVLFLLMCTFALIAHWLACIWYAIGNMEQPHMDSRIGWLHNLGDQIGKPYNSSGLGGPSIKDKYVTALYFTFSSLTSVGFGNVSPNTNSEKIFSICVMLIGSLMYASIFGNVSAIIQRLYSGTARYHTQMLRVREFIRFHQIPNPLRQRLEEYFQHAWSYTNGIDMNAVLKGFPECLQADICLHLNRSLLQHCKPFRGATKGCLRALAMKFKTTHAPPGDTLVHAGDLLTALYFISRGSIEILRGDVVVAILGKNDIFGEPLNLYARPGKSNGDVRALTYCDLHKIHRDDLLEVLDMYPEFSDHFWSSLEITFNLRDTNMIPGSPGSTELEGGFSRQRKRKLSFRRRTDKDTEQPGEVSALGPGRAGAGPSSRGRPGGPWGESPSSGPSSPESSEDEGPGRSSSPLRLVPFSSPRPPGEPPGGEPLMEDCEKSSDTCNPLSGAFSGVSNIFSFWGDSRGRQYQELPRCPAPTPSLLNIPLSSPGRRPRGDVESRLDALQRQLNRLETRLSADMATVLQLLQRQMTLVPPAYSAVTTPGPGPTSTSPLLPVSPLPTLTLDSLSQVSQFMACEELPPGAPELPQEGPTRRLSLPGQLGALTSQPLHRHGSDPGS

SMILES	hERG current change (%, negative = inhibition) at 10uM
CC(=O)N1CCc2cc(S(=O)(=O)CCC(=O)NCc3ccco3)ccc21	12.5%
Cc1ccc(NC(=O)c2cc(-c3ccccc3)n[nH]2)cc1	18.3%
O=C(CCc1nnc2n(Cc3ccc(Cl)cc3)c(=O)c3ccccc3n12)NCCCN1CCOCC1	-59.9%
CC(Sc1nncn1C)C(=O)NCc1ccc2c(c1)OCO2 (centres unmarked)	34.9%
CCOC(=O)C1(CCOc2ccccc2)CCN(Cc2cc(OC)c3c(c2)OCO3)CC1	-72.1%
CCOC(=O)c1nc(C)sc1-c1ccnn1S(=O)(=O)c1ccccc1C(F)(F)F	-25.1%
Cc1nn2c(NCCCn3ccnc3)cc(C(C)C)nc2c1-c1ccccc1	-23.5%
CN(Cc1ccon1)Cc1cn[nH]c1-c1ccc(-c2ccccc2)cc1	-10.4%
Cc1ccc(C2(c3noc(CN4CCC(c5ccncc5)CC4)n3)CCCC2)cc1	-55.5%
COc1ccc(-c2c(C)oc3c(CN4CCOCC4)c(O)ccc3c2=O)cc1	7.31%
COc1ccc(/C=N/NC(=O)CCN2CCCCC2c2cccnc2)cc1Cn1cc([N+](=O)[O-])cn1 (centres unmarked)	-30.7%
Cc1cccn2cc(CNc3ccccc3)nc12	-4.15%
CCN(CC(=O)N1CCCCCC1)S(=O)(=O)c1ccc(Cl)cc1	-13.5%
Cc1ccccc1OCC(=O)Nc1ccc2c(c1)OCO2	-7.9%
Cc1ccc(-c2nc3ccccc3o2)cc1NC(=O)Cc1cccs1	18.7%
CC1(c2ccc(OC(F)F)cc2)NC(=O)N(CC(=O)Nc2ccc(F)cc2)C1=O (centres unmarked)	-45.5%
Cc1ccc(-c2ccc(CCC(=O)O)n2Cc2ccco2)cc1	12.2%
CCCCNC(=O)CCCCCNS(=O)(=O)c1ccc(OC)cc1	13.8%
COc1ccc(-c2nc3ccccc3c(=O)n2CCOc2ccccc2C)cc1	21%
COc1cccc2c1Oc1ncccc1N(C(=O)CCC(=O)NCc1cccc(C)c1)C2	-23.5%
O=C(O)CCc1nc2cc(Cl)ccc2n(Cc2ccccc2)c1=O	22.2%
Cc1cccc(OCC(O)CN2CCN(C3CCCCC3)CC2)c1.Cl (centres unmarked)	-50.3%
CCC(=O)Nc1ccc(C(=O)CSc2nnc(-c3ccc(NS(=O)(=O)CC)cc3)o2)cc1OC	5.26%

SMILES	hERG current change (%, negative = inhibition) at 10uM
CCC1CCCCN1CCCNC(=O)CS(=O)Cc1nc(-c2ccc(OC)c(OC)c2)oc1C (centres unmarked)	5.21%
Cc1ccc(COC(=O)c2cc([N+](=O)[O-])ccc2N2CCOCC2)cc1	-53.7%
COC(=O)c1c(S(=O)(=O)NCc2ccccc2)sc(C(=O)O)c1C	6.81%
COC(=O)CN1C(c2ccc(Cl)cc2)=Nc2ccc(Cl)cc2C1c1ccccc1 (centres unmarked)	-17.7%
Cn1c(=O)[nH]c(=O)c2c1nc(N1CCCCC1)n2CCSc1nc2ccccc2o1	11.1%
O=C(Nc1ccc(S(=O)(=O)N2CCOCC2)cc1)c1ccccc1F	6.32%
COc1ccc(-n2c(CNCCc3ccc(C)cc3)nc3ccccc3c2=O)cc1	-32.8%
Cc1cc(NC(=O)COC(=O)CC2CCCC2)c([N+](=O)[O-])cc1C	9.34%
CCOC(=O)N1CCC(N2C(=O)c3ccccc3C2Nc2cccnc2)CC1 (centres unmarked)	1.81%
CCOC(=O)C1CCCCN1Cc1cn[nH]c1-c1ccc(F)cc1F (centres unmarked)	1.06%
CCCCn1nc(C(=O)NC2=NCCS2)c2ccccc2c1=O	-16.3%
CC(=O)N1CCN(c2ccccc2NC(=O)c2ccco2)CC1	-38.9%
O=C(CN1CCN(Cc2ccccc2)CC1)Nc1ccc(N2CCOCC2)cc1	-3.67%
Cc1cccc(NC(=O)c2c(C)nc3ccccn23)c1	-0.935%
O=C(CN1CCN(Cc2ccc3c(c2)OCO3)CC1)Nc1cc(S(=O)(=O)N2CCCC2)ccc1Cl	-18.8%
COc1cc2ncc(S(=O)(=O)c3ccccc3)c(N3CCCC(C)C3)c2cc1OC (centres unmarked)	-7.67%
O=C(Oc1c(Cl)cc(Cl)c2cccnc12)c1cccs1	1.95%
CCC(C)NS(=O)(=O)c1ccc(NC(=O)c2ccc([N+](=O)[O-])cc2Cl)cc1 (centres unmarked)	-88.7%
O=C(c1ccc(-c2ccccc2)c(F)c1)C1CCCN(C(=O)c2cncs2)C1 (centres unmarked)	-18.4%
NC(=O)c1ccc(SCC(=O)OCC(=O)NCC2CCCCC2)c([N+](=O)[O-])c1	-5.21%
COc1cccc(-n2cc(CNC(=O)C3CCC(=O)N(C4CC4)C3)cn2)c1 (centres unmarked)	-11%
COCCn1nc2cc(C(=O)NCc3cc(C(F)(F)F)cc(C(F)(F)F)c3)ccc2c1OC	21.8%
CCn1c(CNC(=O)c2ccccc2F)nnc1SCC(=O)NC1CCCCC1C (centres unmarked)	31.8%

SMILES	hERG current change (%, negative = inhibition) at 10uM
Cc1noc(C)c1NC(=O)NCCN1CCN(Cc2ccccc2)CC1	13.7%
Cc1ccccc1/C=C/C(=O)NCC(=O)N1CCC(N(C)C2CCCCC2C)CC1 (centres unmarked)	-72.1%
CCOC(=O)CNC(=O)Cn1cnc2sc(C)c(S(=O)(=O)N3CCOCC3)c2c1=O	16.4%
CCOC(=O)c1sc(N)c(C#N)c1CSc1nnc(C2CCCCC2)n1N	-1.65%
CCN(CC)C(=O)CSc1nnnn1-c1ccc(F)c(Cl)c1	-3.28%
CCC12CN3CCN(CC(C3)C1O)C2 (centres unmarked)	-6.76%
CSc1nc(N)c(C(=O)Nc2ccc([N+](=O)[O-])cc2)s1	-12.3%
COc1ccc(NC(=O)CN2CCN(S(=O)(=O)c3ccc(Cl)cc3)CC2)cc1	-79.7%
COc1ccc(/C=C/c2cc(-c3ccc(C)cc3)o[n+]2C)cc1.F[B-](F)(F)F	-77.1%
CCN(Cc1ccccc1)Cc1ccc(OCc2ccccc2)c(OC)c1	-31.2%
COc1ccccc1CCN1CCCC(CN(C)C(=O)c2ccoc2)C1 (centres unmarked)	-51.2%
O=C(NN=C1CCCCC1)Nc1ccccc1Cl	3.82%
COc1ccccc1S(=O)(=O)Cc1ccc(C(=O)NC2CC2)o1	18.5%
COc1ccc(C(CCN2CCCC2)c2c(O)cc(OC)cc2OC)cc1 (centres unmarked)	-61.2%
Cc1nn(C)c(Cl)c1CN1CCCC(CO)(Cc2cccc(Cl)c2)C1 (centres unmarked)	-59.8%
COc1ccc(/C=C(/NC(=O)c2ccc(OC)c(OC)c2)C(=O)NCCCn2ccnc2)cc1	11.5%
Cc1cccc(N2CN=C3SCC(=O)N3C2)c1	0.175%
O=C(C1CC(=O)N(c2ccc(F)cc2)C1)N1CCN(c2ccccc2)CC1 (centres unmarked)	-58.3%
CCOc1ccc(CN2CCN(CCCc3ccccc3)CC2CCO)cc1 (centres unmarked)	-76%
O=C(c1ccc2c(=O)n3c(nc2c1)CCCCC3)N1CCN(Cc2ccccc2)CC1	-2.69%
CC(C)Oc1ccc(CN2CCCC(CO)(Cc3ccc(F)cc3)C2)cc1 (centres unmarked)	-58.7%
OC(COc1ccccc1)CN1CCN(c2ncccn2)CC1 (centres unmarked)	-22.9%
Oc1ccc(/C=N/NC2=NCCCCC2)cc1	-16.2%

SMILES	hERG current change (%, negative = inhibition) at 10uM
Cc1ccc(CNC(=O)CSc2ccsc2[N+](=O)[O-])cc1	-4.87%
CCCn1c(=O)n(C)c(=O)c2c(SCC(=O)NC34CC5CC(CC(C5)C3)C4)nc(CC(C)C)nc21	8.5%
COc1ccc(CCNC(=O)c2c(N)n(CCN3CCOCC3)c3nc4ccccc4nc23)cc1OC	-8.6%
CC(C)(C)SCCNC(=O)c1ccc(CN2CCc3ccccc3C2)cc1	-35.1%
CCOC(=O)c1cc(C)sc1NC(=O)CSc1nccn1C	-19.9%
CCC(=O)c1ccc(OCC(O)CN2CCN(C(c3ccccc3)c3ccccc3)CC2)cc1 (centres unmarked)	-67.2%
COc1ccc(CN(C(=S)Nc2ccccc2)C2CC(=O)N(c3ccc(F)cc3)C2=O)cc1 (centres unmarked)	26.5%
CCc1[nH]nc2c1C(C(C)C)C(C#N)=C(N)O2 (centres unmarked)	10.8%
COCCNC(=S)Nc1cc(OC)c(NC(=O)c2ccco2)cc1OC	-3.62%
COc1ccc(O)c(C(=O)c2coc(=N)c(C(=O)Nc3ccc(SC(F)F)cc3)c2)c1	-69.9%
CCOC(=O)c1c([N+](=O)[O-])c(C)[nH]c(=O)c1C#N	21.1%
Fc1ccc(NC(=S)N/N=C/c2ccc(F)c(F)c2)c(F)c1	13%
Cl.OC(CN1CCCCC1)CN(c1ccccc1)c1ccccc1 (centres unmarked)	-63.2%
COc1cc(S(=O)(=O)NCc2cccnc2)ccc1F	-5.7%
COC(=O)C1=C(C(=O)OC)SC2(S1)C(C(=O)OC)=C(C(=O)OC)SC1=C2c2cc(C)ccc2NC1(C)C	14.3%
CCOc1ccc(CCNC(=O)C2CCN(c3nn4c(=O)cc(C)nc4s3)CC2)cc1OCC	-8.23%
CCS(=O)(=O)Nc1cccc(C2=NN(S(=O)(=O)CC)C(c3ccccc3)C2)c1 (centres unmarked)	1.69%
Cn1cnnc1SCC(=O)c1ccc(O)c(O)c1	18.7%
Cn1c(SCCC(=O)O)nnc1-c1ccncc1	1.73%
O=C(O)/C(=C\c1c(C(=O)O)[nH]c2cc(Cl)cc(Cl)c12)c1ccccc1	13.3%
CC(C)CCN1CCN(Cc2ccc3nsnc3c2)CC1CCO (centres unmarked)	-42.6%
CCc1ccc(C(=O)COC(=O)CNC(=O)c2ccc(Br)o2)cc1	-64%
CN(C)c1ccc(CN2CCCCC2)cc1	14.9%
